Measured values as given in PubChem BioAssay AID2006 (Sanford-Burnham Center for Chemical Genomics, 2009).
In all, about 290,000 compounds went through this assay and about 1,000 (0.34%) were called active. No stated cut-off is given here; in the data, active means inhibition above about 50% (passing the limit was not always enough); inconclusive means no clear call, values can overlap the other calls. For the sample, actives were picked, then their nearest neighbours and some compounds at random.

Target: SUMO-conjugating enzyme UBC9 (Homo sapiens) (UniProt P63279)
Assay: blockers of SAE1/SAE2–UBC9 SUMO transfer – biochemical, HTRF, uHTS, primary screen (AID 2006)
Details: HTRF SUMOylation assay, SAE1/SAE2 + UBC9, in vitro, at 35 µM, stronger effect = higher value

SUMO-conjugating enzyme UBC9 (Homo sapiens), sequence (P63279 whole entry, looked up): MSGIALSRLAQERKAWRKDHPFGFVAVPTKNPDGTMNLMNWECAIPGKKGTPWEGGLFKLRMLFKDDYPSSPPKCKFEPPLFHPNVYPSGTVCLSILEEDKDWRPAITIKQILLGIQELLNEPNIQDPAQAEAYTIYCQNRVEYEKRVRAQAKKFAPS

Compound	inhibition	inhibition (average of repeat tests) [%]
CCCCCCNS(=O)(=O)c1ccccc1Br	21.7% (inactive)	
CC(C)[C@H](NC(=O)OCc1ccccc1)C(=O)OCc1ccccc1	-16.4% (inactive)	
COC(=O)CNC(=O)c1cc(-c2ccncc2)nc2ccccc12	0.8% (inactive)	
Cc1ccc(OCc2n[nH]c(=S)n2-c2ccc(C)cc2)cc1	3.7% (inactive)	
CCOC(=O)/C(=N\Nc1ccccc1[N+](=O)[O-])c1csc(Nc2ccccc2)n1	10.4% (inactive)	
O=c1onc(-c2c(F)cccc2F)n1-c1ccccc1Cl	-6.5% (inactive)	
COC(=O)c1cc(OCC(=O)NC2CCCc3ccccc32)cc(C(=O)OC)c1 (stereo not drawn)	11.7% (inactive)	
COc1ccc(C(=O)Nc2ncc3c(n2)-c2ccccc2CC3)cc1	6% (inactive)	
CCC(=O)Nc1nnc(S(=O)(=O)N(CC(C)C)c2ccccc2)s1	-0.8% (inactive)	
O=C(O)c1ccccc1NC(=O)c1ccccc1-c1ccccc1C(=O)O	9% (inactive)	
COc1ccc(CNC(=O)c2ccc(Br)s2)cc1OC	0.1% (inactive)	
Cc1cc2nc3c(=O)n(Cc4ccccc4)c(=O)[nH]c3nc2cc1N	51.4% (active)	
Oc1ccc(C2Nc3cccc4cccc(c34)N2)cc1	31.7% (inactive)	
O=C(CC1NCCc2ccccc21)Nc1cccc(Cl)c1 (stereo not drawn)	-5.3% (inactive)	
COC(=O)c1nc2n(n1)C(c1ccc([N+](=O)[O-])cc1)C(C(=O)Nc1ccc(Cl)cc1)=C(C)N2 (stereo not drawn)	56.7% (active)	44.5
CC(C)c1nc(CNC(=O)CC2C(=O)NCCN2Cc2cccc(F)c2F)cs1 (stereo not drawn)	-7.6% (inactive)	
O=C(Nc1ccc(Br)cc1)c1cc(S(=O)(=O)Nc2ccccn2)ccc1Cl	3.5% (inactive)	
CCc1ccc(-c2cc(C(=O)NCc3ccco3)c3ccccc3n2)s1	59.3% (active)	
COc1ccc(N(C)C(=O)C2CCN(S(=O)(=O)c3cccc4nsnc34)CC2)cc1	11.4% (inactive)	
CC1CCCCC1NC(=O)CSc1nnc(-c2ccncc2)n1CCCN(C)C (stereo not drawn)	8.9% (inactive)	
COc1cc2c(cc1OC)C(C(=O)Nc1cc(C)c(OC)c(C)c1)CC(=O)N2 (stereo not drawn)	1.4% (inactive)	
COCCNC(=O)c1ccc2nc(Cc3ccc(OC)c(OC)c3)oc2c1	4.2% (inactive)	
O=C(O)c1cccc(S(=O)(=O)Nc2ccc(O)cc2Sc2nc3ccccc3s2)c1	-14.5% (inactive)	
COC(=O)c1cccc(C(=O)N2CCC(CCC(=O)NCc3ccc(F)cc3)CC2)c1	7.8% (inactive)	
O=C(NCCN1CCCC(O)C1)c1cc(COc2c(F)cccc2F)on1 (stereo not drawn)	1.7% (inactive)	
Cc1cc(OC(C)C(=O)NC2CC(C)(C)NC(C)(C)C2)c2c(C)cc(=O)oc2c1 (stereo not drawn)	33.5% (inactive)	
O=C(CN1CCN(C(=S)NC2CCCC2)CC1)Nc1ccc(Oc2ccccc2)cc1	-21.3% (inactive)	
